Screening results: PubChem, Corson Lab, School of Medicine, Indiana University
The entries come from a sample that favours hits as a whole.
FECH block – inhibitors of human ferrochelatase | 20,000 compounds, 3.3% hits | calls only at 10 µM (by protocol) | purified FECH, Ni-mesoporphyrin absorbance 550 nm | P22830 | AID 1671448;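 active = enzyme reaction rate more than 3 SD below the solvent-only control wells on the same plate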;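 also: lower slope than DMSO wells means FECH inhibition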
Target sequence (P22830 whole entry, looked up): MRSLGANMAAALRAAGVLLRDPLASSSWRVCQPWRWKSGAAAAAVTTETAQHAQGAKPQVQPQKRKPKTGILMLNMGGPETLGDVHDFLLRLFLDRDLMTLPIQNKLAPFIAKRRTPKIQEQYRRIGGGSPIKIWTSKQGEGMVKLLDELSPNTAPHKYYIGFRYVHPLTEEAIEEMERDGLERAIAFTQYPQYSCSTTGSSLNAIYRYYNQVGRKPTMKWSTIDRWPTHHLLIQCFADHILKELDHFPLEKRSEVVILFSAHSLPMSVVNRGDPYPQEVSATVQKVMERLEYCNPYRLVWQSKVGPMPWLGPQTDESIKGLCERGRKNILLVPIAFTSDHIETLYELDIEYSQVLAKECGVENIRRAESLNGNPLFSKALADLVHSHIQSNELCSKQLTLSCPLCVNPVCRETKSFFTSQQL
Large screens that a line does not name were inactive.

COC(=O)[C@@H]1Cc2c([nH]c3ccccc23)CN1C(=O)c1cc(C)nc(C)n1	none
CCCc1cc(=O)n2[nH]c(CNc3ccccc3C)nc2n1	FECH block active
NS(=O)(=O)c1ccc(NC(=O)c2ccc(-c3nc(-c4ccccc4)no3)cc2)cc1	none
O=C(CN1C(=O)c2ccccc2S1(=O)=O)Nc1ccc(Cl)cc1C(F)(F)F	none
CC(C)(C)CNC(=O)c1[nH]cnc1C(=O)NC1CCCC1	none
CCN1C(SCC(=O)N2CCCC2)=NS(=O)(=O)c2ccccc21	FECH block active
Cc1cc(C)cc(N2CCN(C(=O)c3ccc(C4CCNC4)cc3)CC2=O)c1 (stereo unspecified)	none
COCC(C)NC(=O)CN1c2ccc(F)cc2-c2ccccc2S1(=O)=O (stereo unspecified)	none
CN1CCN(Cc2ccc3cccc(O)c3n2)CC1C(=O)O (stereo unspecified)	none
O=C1CN(Cc2cccc(C(F)(F)F)c2)S(=O)(=O)c2ccccc2N1Cc1ccccc1	none
Cc1cccc(N(CC(=O)N(C)Cc2n[nH]c3c2CCCCC3)S(C)(=O)=O)c1	none
Cc1nnc(SCC(=O)NCCn2cc(Cl)cn2)s1	none
NS(=O)(=O)c1ccc(NC(=O)c2c(-c3ccccc3)c(-c3ccccc3)n[nH]c2=O)cc1	none
Cc1cc(F)ccc1NC(=O)C(C)n1nc(-c2ccc(C)c(S(N)(=O)=O)c2)c2c(c1=O)CCCC2 (stereo unspecified)	none
C=CCNC(=O)c1ccccc1NC(=O)CN1c2ccc(C(C)C)cc2-c2ccccc2S1(=O)=O	none
COc1ccc(C(=O)Nc2nc3n(n2)C(c2ccc(OC)cc2)C=C(c2ccc(Cl)cc2)N3)cc1 (stereo unspecified)	none
O=C(CN1c2ccc(Br)cc2-c2ccccc2S1(=O)=O)NCC1CCCO1 (stereo unspecified)	FECH block active
COc1cc2c(=O)n(Cc3ccc(C(=O)NC(C)C)cc3)c(=O)n(CC(=O)NC(C)C)c2cc1OC	none
COc1c(F)ccc(C(=O)N2CCn3c(C(N)=O)cnc3C2)c1F	none
O=C(NC1CC1)C1CNCCN1C(=O)CCn1cc(Cl)cn1 (stereo unspecified)	none
CCn1nc(C(=O)O)c2c1CCN(C(=O)C(c1cccnc1)N1CCCC1)C2 (stereo unspecified)	none
Cc1ccc(C2=CC(c3c(F)cccc3Cl)n3nc(NS(=O)(=O)c4ccccc4)nc3N2)cc1 (stereo unspecified)	none
CC(C)(C)c1ccc(-c2nc3nc(CN4CCN(c5ccccc5)CC4)cc(=O)n3[nH]2)cc1	none
Cn1c(CCc2ccccc2NC(=O)C2CCCN(S(=O)(=O)N3CCCC3)C2)nc2ccccc21 (stereo unspecified)	none
COCCNc1nc(Nc2cccc(F)c2)c2cnn(-c3ccccc3)c2n1	none
COc1cccc(NC(=O)Cn2c(C(=O)OC(C)C)cc3ccsc32)c1	none
O=S(=O)(c1ccc(Br)cc1)N1CCN(c2cc(-c3ccc(F)cc3)ncn2)CC1	none
Cc1cc(C(=O)N(C)C(C)c2nccs2)cc(S(N)(=O)=O)c1C (stereo unspecified)	none
CCCc1cc(=O)n2[nH]c(CNc3ccc(OCC)cc3)nc2n1	none
COc1ccc(S(=O)(=O)Nc2cnc(N(CC(C)C)CC(C)C)c(C(=O)O)c2)cc1	FECH block active
CC(C)NC(=O)c1ccccc1NC(=O)CN1c2ccc(C(C)C)cc2-c2ccccc2S1(=O)=O	none
Cc1ccc(NC2CCCN(C(=O)c3cc(Cl)c[nH]c3=O)C2)cc1C (stereo unspecified)	none
Cn1nc(C(=O)NCc2ccccc2)c2c1CCN(C(=O)c1ccccc1)C2	none
O=C(Nc1ccccc1)N1CCC(n2cnc3cccnc32)CC1	FECH block active
Cc1cccc(CN2CCCN(CC(=O)Nc3ccc(F)c(Cl)c3)S2(=O)=O)c1	FECH block active
Cc1ccc(C2=CC(c3c(F)cccc3Cl)n3nc(NS(C)(=O)=O)nc3N2)cc1 (stereo unspecified)	FECH block active
COc1ccc(NS(=O)(=O)c2cc(N3C(=O)CCS3(=O)=O)ccc2C)cc1	none
CCCN1CC(NC(=O)c2ccnc(C(C)C)n2)CC1=O (stereo unspecified)	none
COc1ccc(NC(=O)CN2CCN(Cc3cccc(C)c3)S2(=O)=O)cc1	FECH block active
CCc1ccc(NCc2cc(=O)n3[nH]c(NCc4ccc(Cl)cc4)nc3n2)cc1	none
Cc1cc(C)n2nc(CN(C(=O)Cc3ccccc3)c3ccccc3)nc2n1	FECH block active
CCCNC(=O)C1CCN(c2ccc(-c3ccc(C)cc3)nn2)CC1	none
CC(=O)CN(c1nc2nc(C)cc(C)n2n1)S(=O)(=O)c1ccc(C)cc1	none
CCOC(=O)CCc1c(C)nc2nc(CNc3ccc(C)c(Cl)c3)[nH]n2c1=O	FECH block active
CC(=O)c1cccc(-c2ccc(CN3CCCC3)cc2)c1	none
COc1ccc(CN2CCCN(Cc3ccccc3Cl)S2(=O)=O)cc1	none
COc1ccc(N2C(=O)CCS2(=O)=O)cc1S(=O)(=O)Nc1cc(C)ccc1C	none
Cc1ccccc1S(=O)(=O)NCCn1c(C(F)(F)F)nc2cccnc21	none
Cc1cc(NC(=O)c2ccc(C(F)(F)F)cc2)n(-c2ncnc3c2cnn3-c2ccccc2)n1	none
CCc1noc(CN(CC)C(=O)C(c2cccc(C)c2)N(C)C)n1 (stereo unspecified)	none
CC(C)NC(=O)[C@@H]1C[C@H](N)CN1C(=O)CN1CCCCCC1=O	none
CCc1ccccc1OCC(=O)Nc1ccccc1SCc1cc(=O)n2c(ncn2C(C)C)n1	none
O=C1CCC2(CCN1)CCN(S(=O)(=O)c1ccc3ccccc3c1)CC2	none
COc1cccc(Nc2nc(NCc3ccccc3OC)nc3c2cnn3-c2ccccc2)c1	none
Cc1cccc(CN2CCCN(CC(=O)Nc3cc(Cl)ccc3C)S2(=O)=O)c1	FECH block active
COc1ccc(-c2cc(C(=O)NC3CCCCC3)[nH]n2)cc1S(N)(=O)=O	none
CCCNC(=O)N1CCN(c2cc(-c3cccc(OC)c3)ncn2)CC1	none
COc1ccc(NC(=O)CN2c3ccc(C(C)C)cc3-c3ccccc3S2(=O)=O)cc1Cl	none
CC(C)CN1CCC(CNC(=O)c2ccc(N3CCNC(=O)CC3)nc2)C1 (stereo unspecified)	none
CN(C)c1nc2c(c(=O)[nH]1)CCN(C(=O)c1n[nH]c3c1CCC3)C2	none
O=C(C1CCCN(c2ncnc3c2nc2n3CCCCC2)C1)N1CCc2ccccc2C1 (stereo unspecified)	none
Cc1ccc(C)c(NS(=O)(=O)c2cc(C(=O)N3CCCC3)cs2)c1	FECH block active
CCCC(=O)Nc1nc2n(n1)C(c1c(F)cccc1Cl)C=C(c1ccc(Cl)cc1)N2 (stereo unspecified)	none
Cc1ccc(-c2ncc3c(=O)n(Cc4ccc(Cl)cc4)c(=O)n(C)c3n2)cc1	none
CCCC(=O)Nc1ccc(CC(=O)NCc2ccc3nonc3c2)cc1	none
COc1ccc(-c2cc3n(n2)CCC(=O)N3Cc2ccc(C(=O)Nc3cc(C)ccc3OC)cc2)cc1	none
COc1cccc(N2CCN(C(=O)c3nc4ccccc4n(C)c3=O)CC2)c1	FECH block active
O=S(=O)(c1ccccc1)N1CCN(Cc2cccc3nccnc23)CC1	none
Cc1cccc(N(Cc2nc3nc(C)cc(C)n3n2)C(=O)c2ccco2)c1	none
CNC(=O)c1[nH]cnc1C(=O)NC1CCCCC1	FECH block active
CC(CCc1c[nH]c2ccccc12)NCc1n[nH]c2c1CCC2 (stereo unspecified)	none
CCCc1c(C)nc2nc(-c3ccco3)[nH]n2c1=O	none
Cc1cc(N(C)C)nc(Nc2ccc(NC(=O)c3ccc(Cl)cc3)cc2)n1	none
CCN(C/C=C/c1ccccc1)C(=O)CC1=CCNCC1	none
O=C(Cc1c[nH]c2ccccc12)NCCn1c(CCc2ccccc2)nc2cccnc21	none
Cc1ccc(C2=CC(c3ccccc3Cl)n3nc(NS(C)(=O)=O)nc3N2)cc1 (stereo unspecified)	none
Cc1cc(C)n(CCC(=O)N(C)CCc2noc(C(C)C)n2)c(=O)n1	FECH block active
CNC(=O)CCN(C)C(=O)c1ccc(C(C)=O)s1	none
CCc1c(C)nc2ncnn2c1Sc1ccc(NC(=O)Nc2ccc(C)cc2C)cc1	none
Cc1ccc(NC(=O)CN2CCCN(Cc3cccc(Cl)c3)S2(=O)=O)c(Cl)c1	FECH block active
CCC1=NOC(C(=O)NCc2ccccc2-n2ccnc2C)C1 (stereo unspecified)	none
